Experimental data reported in PubChem BioAssay AID1209 (Sanford-Burnham Center for Chemical Genomics, 2008).
Where “and” joins values, the source holds several entries; their conditions need not be identical. Equal values may be shown once. In all, about 190,000 compounds went through this assay and about 810 (0.43%) were called active. Only a selection was taken, and actives are over-represented in it overall. Values without a mark were called inactive. No stated cut-off is given here; in the data, active means inhibition above about 50%; inactive means the rest.

The molecules below were run against Mannose-6-phosphate isomerase (Homo sapiens) (UniProt P34949) (assay: MPI enzyme activity inhibition – biochemical, fluorescence intensity, coupled assay, primary screen (AID 1209;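 further: plate controls were DMSO vehicle for no effect and wells lacking substrate for full effect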)). Conditions: purified PMI enzyme, at 20 µM, active compounds read high.
Mannose-6-phosphate isomerase (Homo sapiens), sequence (P34949 whole entry, looked up): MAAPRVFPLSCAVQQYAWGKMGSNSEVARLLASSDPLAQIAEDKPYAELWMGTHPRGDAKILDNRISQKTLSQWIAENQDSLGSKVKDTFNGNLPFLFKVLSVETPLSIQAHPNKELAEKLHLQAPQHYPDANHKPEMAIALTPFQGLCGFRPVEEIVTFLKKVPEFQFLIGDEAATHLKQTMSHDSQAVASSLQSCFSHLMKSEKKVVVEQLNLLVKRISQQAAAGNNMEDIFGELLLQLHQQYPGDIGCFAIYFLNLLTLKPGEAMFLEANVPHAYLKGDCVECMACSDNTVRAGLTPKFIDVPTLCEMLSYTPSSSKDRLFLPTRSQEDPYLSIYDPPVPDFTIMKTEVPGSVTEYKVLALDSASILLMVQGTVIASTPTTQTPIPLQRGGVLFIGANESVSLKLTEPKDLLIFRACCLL
`OC(COCC1COc2ccccc2O1)CN1CCN(c2ccccc2)CC1` (configuration not stated) was tested, and the inhibition was 1.8%. In the case of `NNC(=O)CNc1cccc(Cl)c1`, the inhibition was -2.4%. In the case of `Oc1ccc(Br)cc1/C=N/N1CCN(Cc2ccccc2)CC1`, the inhibition was 6.6%. In the case of `O=c1c(-c2ccc(O)cc2)coc2cc(OC3OC(CO)C(O)C(O)C3O)cc(O)c12` (configuration not stated), the inhibition was -6.4%. `CN=C(c1ccco1)n1c(=S)nc(-c2ccco2)n(C)c1=S` was tested, and the inhibition was 51.4% (active). `Cc1c(OCC(F)(F)F)ccnc1CS(=O)c1nc2ccccc2[nH]1` (configuration not stated) was tested, and the inhibition was 30.6% and 46.2%. In the case of `COc1ccccc1NC(=S)Nc1cccc2cnccc12`, the inhibition was 69.6% (active). Work on `CC1CCN(Cc2c(O)ccc3c(=O)c(-c4nc5ccccc5s4)c(N)oc23)CC1` yielded an inhibition of 11.2%. In the case of `COc1ccc(CN2C(=O)NC3(CCOc4ccccc43)C2=O)cc1F` (configuration not stated), the inhibition was 7.7%. In the case of `Fc1ccc(C2CCCN2Cc2nc(Cc3ccccc3)no2)cc1` (configuration not stated), the inhibition was -7%. `CCOc1ccc(/C=N/n2cnnc2)cc1` was tested, and the inhibition was 84.4% (active). For `Cc1[nH]c(=S)[nH]c(=O)c1CCCO`, the inhibition was 12.6%. Molecule `COC(=O)c1c(NC(=O)/C=C/c2ccco2)sc2c1CCC2` has an inhibition of -2.8%. For `COc1ccccc1N1CCN(Cc2cc(Br)c(O)c3ncccc23)CC1`, the inhibition was 25.4%. In the case of `CCC(C)(C)NC(=O)C(c1ccco1)N(C(=O)c1csnn1)c1cccc(F)c1` (configuration not stated), the inhibition was -1.3%. In the case of `Oc1c(/C=N/Nc2cccc3cccnc23)ccc2ccccc12`, the inhibition was -30.2%. `C/C(=N\NC(=O)COc1ccc(C(C)(C)C)cc1)c1ccc2c(c1)OCCO2` showed an inhibition of 19%. For `O=C(NCCO)C1CCN(S(=O)(=O)c2ccc(F)cc2)CC1`, the inhibition was 10.2%. `O=C1CC(c2ccc(O)cc2)Oc2cc(O)cc(O)c21` (configuration not stated) was tested, and the inhibition was 11.5%. `Cc1cc2cc(C=O)c(Cl)nc2cc1C` was tested, and the inhibition was 61.2% (active). In the case of `COc1ccc(C(=O)C2CCCN(C(=O)COc3ccc(C(C)=O)cc3)C2)cc1F` (configuration not stated), the inhibition was 57.4% (active). `CCCCCCSc1nnc(-c2cnn(-c3ccccc3)c2-n2cccc2)n1C` showed an inhibition of 16.4%. `CCOC(=O)c1c(N)sc(C(=O)OC)c1C` was tested, and the inhibition was -6.6%. `COc1ccc(OCC(=O)Nc2ncc3c(n2)CC(C)(C)CC3=O)cc1` was tested, and the inhibition was 7.1%. In the case of `O=c1cc(O)c2sc(Nc3ccc(F)cc3)nc2[nH]1`, the inhibition was 69.8% (active). Molecule `CC1CCCN(S(=O)(=O)c2ccccc2[N+](=O)[O-])C1` (configuration not stated) has an inhibition of 9.5%. Work on `CCN1C(=O)c2cccc3c(NC(=O)C(C)(C)C)ccc1c23` yielded an inhibition of 13.8%. Molecule `CC1CCC/C(=C\Nc2ccc3c(c2)OCO3)C1=O` (configuration not stated) has an inhibition of 8.9%. `CCCCN=C1C([N+](=O)[O-])=CC=C2C1=NC1(CCCCC1)N2O` gave an inhibition of 31.3%. For `COCCN(CCOC)S(=O)(=O)c1ccc(C(=O)Nc2sc3c(c2C(N)=O)CCCCC3)cc1`, the inhibition was 3.2%. `CCN(CC)S(=O)(=O)c1ccc(NC(=O)COC(=O)CNS(=O)(=O)/C=C/c2ccccc2)cc1` was tested, and the inhibition was 5.2%. For `CCC(NC(C)C)C(O)c1ccc(O)c(O)c1` (configuration not stated), the inhibition was 57.9% (active). In the case of `CCOc1cc(C(=S)N2CCOCC2)ccc1O`, the inhibition was 66.8% (active). For `CCc1ccc2c(c1)CCCN2C(=O)c1ccccc1C(=O)O`, the inhibition was 0.4%. Work on `COc1ccc(C(=O)N/N=C(\C)CC(=O)N2CCN(C=O)CC2)cc1` yielded an inhibition of 5.1%. In the case of `Cc1n[nH]c(=S)n1/N=C/c1ccc(OCc2ccc(Cl)cc2)cc1`, the inhibition was -6.8%. `O=C(Nc1nnc(COc2ccccc2)s1)c1ccco1` showed an inhibition of 3.1%. `CCOC(=O)N1CCN(Cc2ccccn2)CC1` showed an inhibition of 3.7%. Molecule `CN1C(=O)/C(=C/C=C2\SCCN2C)N(C)C1=S` has an inhibition of 45.3%. With `O=C1CN(CC(=O)Nc2ccc(SC(F)F)cc2)CCN1` the inhibition was 2.5%. With `O=C(O)c1cccc(C(=O)O)n1` the inhibition was 58% (active). `COc1ccccc1NC(=S)N(CCc1nc2cc(C)c(C)cc2[nH]1)Cc1cccnc1` was tested, and the inhibition was -2%. For `Oc1ccccc1C1=Nc2ncnn2C(c2ccccc2)C1` (configuration not stated), the inhibition was -40.5%. With `CC[C@H](C)[C@@H](NC(=O)O[C@@H]1C(=O)c2cc(OC)ccc2O[C@H]1c1ccc(OC)c(Br)c1)C(=O)OC` the inhibition was 11%. For `Cc1c(Br)c([N+](=O)[O-])nn1CC(=O)NCc1ccccn1`, the inhibition was 101% (active). With `CCOc1cc(/C=C2\C(=O)N(c3ccc(C(N)=O)cc3)N=C2C)ccc1OC(=O)c1cccs1` the inhibition was 59.8% (active). Molecule `Cc1ccc2sc(C)[n+](CCCS(=O)(=O)[O-])c2c1` has an inhibition of -3%. `COc1cc2cc(CN(CCc3cccc(C)c3)C(=S)NCCCN3CCOCC3)c(=O)[nH]c2cc1OC` gave an inhibition of 10.1%. In the case of `S=C(c1ccc(-c2ccc(Cl)cc2)o1)N1CCCCC1`, the inhibition was 9.1%. For `CSCC[C@H](NC(=O)c1cc([N+](=O)[O-])ccc1Cl)c1nc2ccccc2[nH]1`, the inhibition was 16.7%. `CN=c1scc(C)n1/N=C/c1ccc(O)cc1` gave an inhibition of 12.4%. `Oc1c(C(c2ccccn2)N2CCOCC2)ccc2cccnc12` (configuration not stated) was tested, and the inhibition was 60.9% (active). In the case of `O=C(Cc1ccc(Cl)cc1Cl)Nc1cccc(S(=O)(=O)Nc2ccccc2F)c1`, the inhibition was 59% (active). With `CCN(CC)C(=O)C(=O)N/N=C/c1ccc(C(=O)O)cc1` the inhibition was 15.8%. `Cc1cc(C)c(NC(=O)COC(=O)c2cccc3c2C(=O)c2ccccc2C3=O)c(C)c1` gave an inhibition of 5.1%. `O=C(O)CC(=O)Nc1ccccc1C(=O)O` gave an inhibition of 0.5%. `Cc1ccc(C(=O)Nc2ccccc2OC(F)F)cc1` showed an inhibition of -0.1%. `Cc1cc(C)n2nc(SCCOc3ccccc3F)nc2n1` gave an inhibition of -4.9%. `O=c1[nH]n(-c2ccccc2)c(=O)c2ccccc12` gave an inhibition of 6.7%. With `CCOC(=O)c1sc(/N=C/N(C)C)nc1C` the inhibition was -4.1%. With `CCOC(=O)c1c(C2COc3ccccc3O2)csc1NC(=O)c1ccco1` (configuration not stated) the inhibition was 55.5% (active). `CC1=NC(C)(C)Cc2ccccc21` showed an inhibition of 7.7%. For `COc1ccc(N2CCC(CNS(=O)(=O)c3cccc(C(F)(F)F)c3)C2)cc1` (configuration not stated), the inhibition was 65.5% (active). `COc1cc(C(=O)ON=C2C=C(C)C(=O)C(C)=C2)cc(OC)c1OC` gave an inhibition of 31.7%. `CCN(CC)c1ccc(NC(=O)c2ccccc2F)cc1S(=O)(=O)Nc1ccccc1OC` was tested, and the inhibition was 15.4%. With `O=C(Nc1ccccc1)c1sccc1Oc1ccc([N+](=O)[O-])cc1F` the inhibition was -6%. `Nc1ccc(-c2ccc(N)c([N+](=O)[O-])c2)cc1[N+](=O)[O-]` gave an inhibition of -6.5%. In the case of `CCN=C(NS(=O)(=O)c1ccc(Br)cc1)c1ccc(Cl)cc1`, the inhibition was 10.4%. `Cc1ccc(C2CC(c3ccccc3)=NN2C(=S)Nc2ccccc2)o1` (configuration not stated) was tested, and the inhibition was 53% (active). In the case of `Cc1ccc(-n2c(=O)[nH]c3ncccc3c2=O)cc1`, the inhibition was 12.9%. Molecule `Nc1cnn(Cc2ccccc2F)c1` has an inhibition of 18.2%. For `COc1ccc(C2CC2/C(C)=N/OC(=O)C2CC2)cc1` (configuration not stated), the inhibition was 2.2%. With `Cc1cc(C)nc(/N=c2/ssnc2Cl)c1` the inhibition was 60.1% (active). `COc1cccc(N2C(=O)/C(=C\c3cccs3)NC2=S)c1` showed an inhibition of -20.3%. `Cc1ccc(-n2[nH]c(C)c(C=Nc3ccc4[nH]c(=O)[nH]c4c3)c2=O)cc1` was tested, and the inhibition was 16.2%. In the case of `Cc1ccc(C(=O)NCc2ccccc2)c(F)c1F`, the inhibition was 5.5%. Work on `S=C1NC2(CCCC2)Nc2ccccc21` yielded an inhibition of -71.4%. `Cc1nnsc1SCC(=O)O` was tested, and the inhibition was -12.4%. With `Fc1ccc2nc(N3CCCC3)sc2c1` the inhibition was 8.5%. With `Cc1ccc(-c2cc(-c3ccccc3)nc(Cl)n2)cc1` the inhibition was 16.6%. Molecule `CCOC(=O)c1nnc(-c2ccc(C)cc2)nc1Oc1ccccc1Cl` has an inhibition of 13.7%. `CN(C(=S)Nc1ccc(Oc2ccccc2)cc1)c1ccc(O)cc1` was tested, and the inhibition was 64% (active). Molecule `C#CCOCCOCCOCCNc1nc(N2CCOCC2)nc(N2CCN(C(=O)[C@H](C)n3cc(CCCN=C(N)N)nn3)CC2)n1` has an inhibition of -9.8%. In the case of `Cc1cccc(-n2c(=S)[nH]c3c(oc4ccccc43)c2=O)c1`, the inhibition was -1.9%. `CNCCOc1ccccc1C(C)(C)C` gave an inhibition of 5.9%. For `NS(=O)(=O)c1ccc(NC(=S)NCc2ccc(Cl)cc2)cc1`, the inhibition was 58.1% (active). Molecule `CN(C)C(=S)Nn1c(-c2ccccc2)nc2ccccc2c1=O` has an inhibition of 4.8%. Molecule `CCOC(=O)c1ccccc1N/C=C1\CCCCC1=O` has an inhibition of -4.9%. For `COc1ccccc1NS(=O)(=O)c1cc(NC(=O)C2CC2)ccc1N1CCOCC1`, the inhibition was 15%. `CCOc1cc(/C=C2/C(=O)N(c3ccccc3)N=C2C)ccc1OC(=O)c1ccco1` was tested, and the inhibition was 37.5%. For `CCOC(=O)N1CCN(Cc2ccccc2Cl)CC1`, the inhibition was 4.4%. Molecule `COc1ccc(CC(=O)Nc2ccc(S(=O)(=O)NCC3CCCO3)cc2)cc1` (configuration not stated) has an inhibition of 2.9%. `COc1cc(C(=O)OCC(=O)N(C)C)cc(NC(=O)c2ccco2)c1OC` gave an inhibition of 5.7%. With `Nc1nnc(-c2ccncc2)s1` the inhibition was 13.4%. Molecule `COC(=O)c1ccccc1NC(=O)COC(=O)/C=C/c1ccco1` has an inhibition of -15%. For `CCOC(=O)c1nn(-c2ccc(F)cc2)c(=O)c2c(N)scc12`, the inhibition was 40.7%. `Cc1c(Br)cc(C(=O)OC2CCN(C)CC2)c(C)c1C` showed an inhibition of -1.2%.
